Rango complex inh – qHTS Assay for Inhibitors of Rango (Ran-regulated importin-beta cargo) - Importin beta complex formation | actives 0.031% (n = 340,000) | Rango CFP/YFP FRET sensor + importin beta, 45 min | AID 540263, 2011 | Importin subunit beta-1 (Homo sapiens), Q14974 | Potency, µM (series often up to 92.2 µM); calls by dose curve; further: nearly all actives have a fitted effect of over 15% in size
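FRET biosensor (snurportin 1 IBB flanked by EYFP and cerulean), 50 nM, with compound 5 min, then 0.125 microM importin beta in PBS, 1 mM DTT, 0.02% Tween-20, 0.1% BSA. CFP/YFP ratio read after 45 min at room temperature; pre-read flags interference.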
VDR inh – Inhibitors of the vitamin D receptor (VDR): qHTS; VDR-SRC2-3 peptide fluorescence polarization, 2 h; Potency, µM, hits mostly inhibitors; actives 0.93% (n = 400,000); AID 504847, 2011
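Measured by FP: displacement of SRC2-3 coactivator peptide from VDR by library compounds, following a two-hour ambient incubation.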
PLK1 PBD block – qHTS for Inhibitors of PLK1-PDB (polo-like kinase 1 - polo-box domain): Primary Screen; Potency, µM, actives largely listed as inhibitors; AID 720504, 2013; Plk1 PBD binding of FITC phosphopeptide, fluorescence polarization; Serine/threonine-protein kinase PLK1 (Homo sapiens), P53350; actives 2.8% (n = 360,000); further: series mostly up to about 57 µM; nearly all actives have a fitted effect of over 65% in size
Target sequence (P53350 whole entry, looked up, the tested form may be a part): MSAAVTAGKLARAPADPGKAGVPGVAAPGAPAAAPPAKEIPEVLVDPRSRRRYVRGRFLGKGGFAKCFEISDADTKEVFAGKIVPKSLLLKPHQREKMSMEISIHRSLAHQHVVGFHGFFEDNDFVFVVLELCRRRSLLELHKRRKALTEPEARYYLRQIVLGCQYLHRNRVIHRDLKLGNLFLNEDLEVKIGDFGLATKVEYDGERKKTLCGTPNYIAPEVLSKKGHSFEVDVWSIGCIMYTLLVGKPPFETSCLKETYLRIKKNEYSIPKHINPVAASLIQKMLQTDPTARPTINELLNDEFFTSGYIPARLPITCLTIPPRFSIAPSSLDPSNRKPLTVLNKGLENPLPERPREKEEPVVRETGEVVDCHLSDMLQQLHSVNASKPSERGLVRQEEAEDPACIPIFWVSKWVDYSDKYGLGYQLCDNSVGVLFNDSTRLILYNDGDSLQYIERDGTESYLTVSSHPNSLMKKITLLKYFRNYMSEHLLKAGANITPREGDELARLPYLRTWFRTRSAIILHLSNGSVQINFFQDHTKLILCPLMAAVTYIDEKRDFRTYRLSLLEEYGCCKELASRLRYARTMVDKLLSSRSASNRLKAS
GCN5L2 inh – qHTS Assay for Inhibitors of GCN5L2; GCN5L2 HAT assay, ThioGlo1 CoA-SH fluorescence; Potency, µM (top dose mostly 58.9 µM), usual class: inhibitors; actives 0.21% (n = 390,000)
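ThioGlo1-coupled HAT assay: 20nM GCN5L2, 70uM acetyl-CoA, 75uM H3(1-25) peptide, pH 7.5. Fluorescence read at 340/540nm at start and after 20 min at room temperature.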
PI5P4K alpha inh – qHTS for Inhibitors of phosphatidylinositol 5-phosphate 4-kinase (PI5P4K); PI5P4Kalpha enzyme, ADP-Glo luminescence, 60 min; stronger effect = lower value; AID 652105, 2013; max response, %; actives 1.2% (n = 330,000); active means max response of -50% or lower; inconclusive means between -30% and -50%; inactive means -30% or higher; further: value at the top dose of about 77 µM
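Quantitative HTS of the MLSMR library against PI5P4Kalpha with substrate. ATP added last at 5 microM final; room temperature, 60 minutes. Remaining ATP depleted, ADP converted and read as luminescence.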
Rango release inh – qHTS Assay for Inhibitors of RanGTP induced Rango (Ran-regulated importin-beta cargo) - Importin beta complex dissociation | Biochemical FRET Rango-importin beta, RanGTP-induced dissociation | Potency, µM (doses to about 46.1 µM) | actives 0.071% (n = 340,000) | Snurportin-1 (Homo sapiens) + GTP-binding nuclear protein Ran (Homo sapiens) + Importin …; calls by dose curve; further: nearly all actives have a fitted effect of over 45% in size
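Quantitative HTS using a FRET biosensor: 0.1 uM Rango, 0.25 uM importin beta, 0.6 uM Ran, 2 mM GTP, 0.2 uM RCC1 final, PBS with DTT, Tween-20 and BSA. Post-read taken 45 min after Ran addition.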
Numbers stand for hits; 0 = inactive; ? = inconclusive; - = no result given; ! = a repeat was not active; [ ] = remark or other dose. Sampled rows, rich in hits. Any-hit rate of the full collection: about 3.6%. Unless noted, the call rests on the fitted dose curve; in most records, active means well fitted curve in the direction sought with a large enough effect; inconclusive means small, poorly fitted or top-dose-only effect, or another doubt; inactive means no such curve, though single readings can be large; an effect the other way counts as inactive or inconclusive.

SMILES	Rango complex inh	VDR inh	PLK1 PBD block	GCN5L2 inh	PI5P4K alpha inh	Rango release inh
CC(=O)c1ccc2c(c1)C1C(Cl)C(Sc3ccccc3[N+](=O)[O-])CC1C(C(=O)O)N2 (stereo not given)	0	0	27µM	0	0	0
COc1ccc(NC(=O)N2CCC3(CC2)CCN(C(=O)Oc2ccccc2)CC3)cc1	-	0	-	0	-	-
Cn1c(=O)n(C)c2cc(CNCCc3ccccc3F)ccc21	-	0	-	0	-	-
CCC1(c2ccccc2)C(=O)NC(=O)N(C(=O)c2ccccc2)C1=O (stereo not given)	-	0	-	0	-	-
CCN1C(=O)C(=C/C=C/c2ccco2)C(=O)N(CC)C1=S	?	0	?	0	-97	?
O=c1cccc2n1CC1CC2CN2CCCCC12 (stereo not given)	-	0	-	0	-	-
CC1CC[C@@]2(NC1)OC1CC3C4CC[C@@H]5CC(O)CC[C@@]5(C)C4CC[C@]3(C)C1C2C (stereo not given in full)	-	0	-	0	-	-
COc1cc(/C=C(/C)[N+](=O)[O-])ccc1OCc1ccccc1Cl	0	8.9µM	2.4µM	0	0	0
O=C(Oc1ccccc1)N1CCC[C@@]2(CCN(Cc3cc(C(F)(F)F)cc(C(F)(F)F)c3)C2)C1	-	?	-	0	-	-
S=C(S)N1CCCC1	0	20µM!	?	0	0	0
C#CCN(C)[C@@H](C)Cc1ccccc1	-	0	-	11µM	-	-
C[C@]12O[C@H](C[C@]1(O)CO)n1c3ccccc3c3c4c(c5c6ccccc6n2c5c31)CNC4=O	-	0	-	?	-	-
CCOC(=O)C1CCN(/C=C2/C(=O)NC(=S)N(c3ccccc3F)C2=O)CC1	0	0	0	0	0	0
CCOc1nc(NC(C)C)nc(N2CC3CC(C2)c2cccc(=O)n2C3)n1 (stereo not given)	0	?	7.5µM	0	0	0
O=C(c1ccc(CNS(=O)(=O)c2ccccc2)cc1)N1CCC2(CC1)OCCO2	0	0	21µM	0	0	0
COc1ccc2c(c1)c(C(=O)CN1CCN(C)CC1)c(C)n2Cc1ccccc1	0	0	0	0	0	0
O=C(c1ccc(Cl)cc1)N1CCC2(CC1)OCCO2	0	0	0	0	0	0
CC(=O)C(Sc1ncnc2c1nnn2-c1ccc(F)cc1)C(=O)N(C)C (stereo not given)	0	50µM	24µM	0	0	0
CCCC(C)(COC(N)=O)COC(=O)NC1CC1 (stereo not given)	-	0	-	0	-	-
CCOc1cc(-c2c(C#N)c(=O)[nH]c3c2c(C)nn3-c2ccc(F)cc2)ccc1O	0	0	?	0	-56	0
O=C(Nc1cccc(C(=O)Nc2cc(C(=O)Nc3ccc([S+](=O)([O-])[O-])c4cc([S+](=O)([O-])[O-])cc(SOOO)c34)ccc2F)c1)Nc1cccc(C(=O)Nc2cc(C(=O)Nc3ccc([S+](=O)([O-])[O-])c4cc([S+](=O)([O-])[O-])cc([S+](=O)([O-])[O-])c34)ccc2F)c1	-	40µM	-	0	-	-
COc1ccc(/C=C2/C(=O)N(Cc3ccco3)C(=O)N(C(C)C)C2=O)cc1	?	?	3.4µM	?	?	0
C[C@]12CCC3C(CC[C@]4(O)C[C@@H](O)CC[C@]34C=O)[C@@]1(O)CC[C@@H]2C1=CC(=O)OC1 (stereo not given in full)	-	0	-	0	-	-
C[N+](C)(C)CC#CCOC(=O)Nc1cccc(Cl)c1	0	50µM!	0	0	0	0
COCCCNC(=O)Cn1cc(/C=C2\C(=O)NC(=O)N(c3ccccc3F)C2=O)c2ccccc21	0	?	?	0	0	0
SMILES	Rango complex inh	VDR inh	PLK1 PBD block	GCN5L2 inh	PI5P4K alpha inh	Rango release inh
CCN(CC)c1ccc(/C=C2/C(=O)NC(=O)N(Cc3ccco3)C2=O)cc1	?	?	?	0	-73	?
N#CC(C#N)=NNc1ccc([N+](=O)[O-])cc1	0	?	0	0	0	0
CCC(C)N1C(=O)NC(=O)C2(Cc3c(ccc4ccccc34)N(C)C2)C1=O (stereo not given)	0	0	13µM	0	0	0
NC(=O)C1CCN(/C=C2\C(=O)NC(=O)N(Cc3ccco3)C2=O)CC1	0	0	?	0	-61	0
Cc1cc(C(=O)Nc2ccc(CC(=O)O)cc2)c(C)o1	0	0	0	0	0	?
O=c1[nH]cc(N(CCCl)CCCl)c(=O)[nH]1	-	18µM	-	0	-	-
C/C(=N\NC(=S)Nc1ccccc1)c1c(O)n(C)c(=O)n(C)c1=O	0	?	21µM	0	-53	0
N#CC1=C(N)Oc2c(c(=O)sc3ccccc23)C1c1cccnc1 (stereo not given)	0	0	0	0	-63	0
Cn1cccc1/C=C1\C(=O)NC(=O)N(Cc2ccccc2Cl)C1=O	0	0	?	0	-69	0
O=C1NC(=S)N(Cc2ccco2)C(=O)/C1=C\c1cccs1	-	-	-	8.9µM	-	-
COc1ccc(OC(=O)N(C)C[C@@H]2OCc3cnnn3CCCC(=O)N([C@H](C)CO)C[C@H]2C)cc1	-	-	0	-	0	-
C=CC[C@]1(O)CCC2C3CCC4=CCCCC4C3CCC21C (stereo not given in full)	-	0	-	0	-	-
Cc1ccc(S(=O)(=O)N(C)C[C@H]2Oc3c(NC(=O)Nc4cccc5ccccc45)cccc3C(=O)N([C@@H](C)CO)C[C@@H]2C)cc1	0	0	0	0	0	0
CN(C)c1ccc(/C=C2/C(=O)NC(=O)N(Cc3ccco3)C2=O)cc1	?	?	1.9µM	0	-58	?
CCC1(O)C(=O)OCc2c1cc1n(c2=O)Cc2cc3cc(O)ccc3nc2-1 (stereo not given)	?	0	12µM	-	?	?
CC[C@@]1(O)C(=O)OCc2c1cc1n(c2=O)Cc2cc3ccccc3nc2-1	-	0	-	?	-	-
CN1C(=O)N(C)C(=O)C2(Cc3c(nc4ccccn4c3=O)N3CCc4ccccc4C32)C1=O (stereo not given)	0	0	17µM	0	0	0
Cc1cc(C)n(-c2ccc(NN=C(C#N)C#N)cc2)n1	0	28µM	0	0	0	0
CC[C@H](C)[C@H](NC(=O)[C@H](CCCN=C(N)N)NC(=O)[C@H](CCCN=C(N)N)NC(=O)[C@H](CC(C)C)NC(=O)[C@H](Cc1ccccc1)NC(=O)CNC(=O)CNC(=O)[C@@H](N)Cc1ccc(O)cc1)C(=O)O	-	0	-	0	-	-
CCN1CCN(CC(=O)c2c(C)n(Cc3ccccc3)c3ccc(OC)cc23)CC1	0	?	21µM	0	0	0
CC1CCN2c3nc4ccccn4c(=O)c3CC3(C(=O)N(C)C(=O)N(C)C3=O)C2C1 (stereo not given)	0	0	0	0	-	0
O=C(O)c1cc(Oc2ccc([N+](=O)[O-])cc2)cc(Oc2ccc([N+](=O)[O-])cc2)c1	-	45µM	-	?	-	-
Cc1ccc(Cn2cccc(C(=O)Nc3nnc(C)s3)c2=O)cc1	-	0	-	0	-	-
Brc1ccc(Oc2ccc(Br)cc2Br)c(Br)c1	0	0	0	?	0	26µM
N[C@@H](Cc1cc(I)c(O)c(I)c1)C(=O)O	0	?	0	?	-98	0
